{"source": "ChEMBL document CHEMBL3988442", "about": "“University of Dundee, Small-Polar-MMV Screening Library” (2021)", "data": [{"target": "AMP-activated protein kinase, AMPK (Homo sapiens) (UniProt P54646+O43741+P54619+Q9UGJ0+Q9Y478+Q13131+Q9UGI9)", "experiment": "AMP-dependent Kinase enzyme assay. An in vitro enzyme assay that detects ADP turnover that is directly proportional to AMPK activity. This uses naive AMPK that is activated during the assay with MK-8722", "assay_type": "functional", "design": "scale not given: direction of the effect not stated beside the values", "settings": "30 µM", "units": {"Percent Effect": "%"}, "values": [{"smiles": "CS(=O)(=O)NCC1Cc2ccccc2O1", "note": "(centres undefined)", "Percent Effect": -1.87}, {"smiles": "CCC(C)C(=O)N(C)Cc1cc(F)ccc1N1CCC(OC)CC1", "note": "(centres undefined)", "Percent Effect": 8.71}, {"smiles": "Cc1cc(C)c2[nH]c(C(=O)NCCN3CCCC3=O)c(C)c2c1", "Percent Effect": 13.3}, {"smiles": "COC1CCCOC12CCN(C(=O)NCc1ccco1)CC2", "note": "(centres undefined)", "Percent Effect": 13}, {"smiles": "CCOC(=O)N(C)CC(=O)NCCc1coc(-c2ccc(C)cc2)n1", "Percent Effect": -1.7}, {"smiles": "Cc1cncc(C2CCN(Cc3cnc(C)nc3)CC2)n1", "Percent Effect": 9.99}, {"smiles": "O=S(=O)(NCc1ccnc(-n2ccnc2)c1)c1cncc(Cl)c1", "Percent Effect": 0.0234}, {"smiles": "C[C@@H]1CN(C(=O)Cn2ccc3ncccc3c2=O)C[C@H](C)O1", "Percent Effect": -2.09}, {"smiles": "COc1ccc(CCNC(=O)c2ccc(=O)n(C)c2)c(Cl)c1", "Percent Effect": 5.99}, {"smiles": "CCS(=O)(=O)CCCN1CCSCC1c1ccc(Cl)cc1", "note": "(centres undefined)", "Percent Effect": -4.64}, {"smiles": "Cc1noc(C)c1CC(=O)N[C@@H]1CC[C@@H](Oc2ccccc2)[C@@H]1O", "Percent Effect": 5.13}, {"smiles": "O=S(=O)(NCC1(c2cccs2)CCCC1)c1cccnc1", "Percent Effect": -4.96}, {"smiles": "Cn1cc(CC(=O)N2CCCC(c3ccn[nH]3)C2)cn1", "note": "(centres undefined)", "Percent Effect": -1.05}, {"smiles": "O=C(c1cnn2ccccc12)N1CCCC(OCc2ccccn2)C1", "note": "(centres undefined)", "Percent Effect": 14.8}, {"smiles": "Cc1cc(=O)c2cc(F)ccc2n1CC(=O)O", "Percent Effect": 7.06}, {"smiles": "Cc1noc(CCCc2nc(C3CCOC3)no2)n1", "note": "(centres undefined)", "Percent Effect": 10.8}, {"smiles": "CCS(=O)(=O)NCc1nc(C)cc(N2CCCCC2)n1", "Percent Effect": 0.829}, {"smiles": "C[C@@H]1CN(C(=O)C2(Cn3cccn3)CC2)C[C@@]1(O)C1CCC1", "Percent Effect": 5.58}, {"smiles": "Cc1csc(C(=O)N2CC(S(=O)(=O)C3CCCCC3)C2)c1", "Percent Effect": -2.28}, {"smiles": "C[C@@H]1CN(Cc2cn(C)nc2-c2ccccc2F)C[C@H](C)O1", "Percent Effect": 19.5}, {"smiles": "CNC(=O)Cc1ccc(NC(=O)NCc2nc(C)sc2C)cc1", "Percent Effect": 0.571}, {"smiles": "Cc1cccc(NC(=O)N2CCOCC(CN(C)C)C2)c1C", "note": "(centres undefined)", "Percent Effect": -2.2}, {"smiles": "Cc1nn(C)c2nc(NC3CCNCC3)sc12", "Percent Effect": 0.889}, {"smiles": "CN(CCCO)C(=O)c1ccc2c(c1)nc(N1CC[C@H](O)C1)n2C", "Percent Effect": 6.47}, {"smiles": "O=C(Nc1cccnc1)NC1CCN(c2ccccc2OC(F)F)C1", "note": "(centres undefined)", "Percent Effect": 0.675}, {"smiles": "CCCn1nnnc1COC(=O)C1COc2ccc(Cl)cc2C1", "note": "(centres undefined)", "Percent Effect": 19.7}, {"smiles": "Cn1ncnc1NCc1ccccc1Cl", "Percent Effect": 1.77}, {"smiles": "Cc1sc(C(=O)N(C)S(C)(=O)=O)cc1-c1ccc(F)cc1", "Percent Effect": -2.1}, {"smiles": "COc1ccc(OC)c(C(=O)Nc2cccnc2-n2cncn2)c1", "Percent Effect": 2.13}, {"smiles": "CCC(=O)N1CCOC(c2cc(Nc3nncs3)cc(C)n2)C1", "note": "(centres undefined)", "Percent Effect": 23}, {"smiles": "CC(C)c1cc(NCc2csc(N(C)C)n2)nc(N)n1", "Percent Effect": -10.6}, {"smiles": "Cc1cccc(Nc2noc3c2CN(C(=O)c2ccn(C)n2)CC3)c1C", "Percent Effect": 3.74}, {"smiles": "CCc1c(C)nn2c(O)cc(C3CCN(C(=O)c4ccn(C)n4)C3)nc12", "note": "(centres undefined)", "Percent Effect": -4.46}, {"smiles": "COc1ccc(OC2CCN(C(=O)c3ccc(C(C)=O)s3)CC2)cc1", "Percent Effect": -2.68}, {"smiles": "CCn1nc(C)c(CCN2CC3(CCOC3)CCC2=O)c1C", "note": "(centres undefined)", "Percent Effect": -1.79}, {"smiles": "CC(OCC1CC1)C(=O)Nc1nccn1Cc1ccccc1", "note": "(centres undefined)", "Percent Effect": 5.4}, {"smiles": "COc1ccccc1C(C)(C)NC(=O)Nc1ccc(F)c(C(N)=O)c1", "Percent Effect": -5.46}, {"smiles": "COC[C@]1(O)CCN(c2cc(C3CC3)ncn2)CC1(C)C", "Percent Effect": 10.6}, {"smiles": "Cc1cccc(-c2nccnc2C2CCCN(C)C2)c1", "note": "(centres undefined)", "Percent Effect": 11.8}]}]}
